Screens (PubChem)
SARS PLP yeast = SARS-CoV PLP inhibition in yeast | S. cerevisiae expressing SARS-CoV PLpro, growth rescue | Potency, µM (doses to about 32.9 µM), for the others: top-dose activity, positive = growth rescue, actives largely listed as activators | 330,000 tested, 0.19% active; further: potency means the concentration at half of the fitted maximal effect; 0% is about no effect; nearly all actives have a fitted effect of over 55% in size
NS1 inh = influenza NS1 inhibition; Potency, µM (series often up to 46.1 µM), inactives show at the highest dose activity, positive = more growth; AID 2326; 270,000 tested, 0.4% active; further: potency means the concentration at half of the fitted maximal effect; actives are rising curves; nearly all actives have a fitted effect of over 50% in size
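S. cerevisiae expressing influenza A NS1, grown in glucose, washed, then diluted 1:100 into pH 6.0 -URA galactose medium with 23 nl compound. Growth recovery read as OD600; NS1-free strain serves as control.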
Pf growth 96h = P. falciparum growth inhibition at 96 hour, primary screen for plastid delayed-death inhibitors. Potency, µM (series often up to 28.7 µM), without a hit: top-dose activity change, negative = inhibition, actives largely listed as inhibitors. P. falciparum luciferase reporter growth, 96 h. 320,000 tested, 6.9% active; active means well fitted inhibition curve with a large enough effect; inconclusive means small, poorly fitted or top-dose-only effect, or another doubt; inactive means no such curve, though single readings can be large or run the other way; further: potency means the concentration at half of the fitted maximal effect; on the % scale 0 is the no-effect control and ±100 the full control effect
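P. falciparum expressing integrated firefly luciferase grown in erythrocytes (2% hematocrit, 0.05% parasitemia final) with compounds for 96 hours at 37 C, 5% CO2. Growth inhibition read as loss of luminescence after adding luciferase detection reagent.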
Cycloheximide cs = counter-screen hit for Shiga toxin inhibitors, cycloheximide; cell reporter, cycloheximide protein synthesis inhibition counterscreen; 300,000 tested, 12% active; max response, %; AID 2314; in the data active means max response mostly above about 13%, no sharp cut-off; inactive means mostly below about 14%; further: read at 38.3 µM for the half of the compounds with a filed dose; 0% is about no effect
Pf growth 48h = P. falciparum growth inhibition at 48 hours (one generation). P. falciparum luciferase growth in erythrocytes, 48 h. Potency, µM (doses to about 28.7 µM), inactives show at the highest dose activity change, negative = inhibition, hits mostly inhibitors. 310,000 tested, 5.9% active. AID 504832; active means well fitted inhibition curve with a large enough effect; inconclusive means small, poorly fitted or top-dose-only effect, or another doubt; inactive means no such curve, though single readings can be large or run the other way; further: potency means the concentration at half of the fitted maximal effect; on the % scale 0 is the no-effect control and ±100 the full control effect
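In quantitative HTS format, infected erythrocytes bearing luciferase-reporter parasites were treated for a single generation at 37 C. Luminescence after adding detection reagent served as the growth measure.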
Shiga toxin inh = inhibitors of Shiga toxin in Vero cells; AID 2315; inhibition, % at 38.7 µM; Vero cells, Shiga toxin protein synthesis inhibition reporter; 290,000 tested, 9.2% active; in the data active means inhibition mostly above about 28%, no sharp cut-off; inactive means mostly below about 43%; further: 0% is about no effect
* marks the source's active call; other numbers are inactive results; ? = inconclusive; · = no result given; [ ] = another dose, or the depositor's remark. Compounds with a hit are over-represented: about 21% of the library has one in this group of screens. Unless noted, the call rests on the fitted dose curve.

SMILES	SARS PLP yeast	NS1 inh	Pf growth 96h	Cycloheximide cs	Pf growth 48h	Shiga toxin inh
COc1cccc2sc(NNC(=O)COc3ccccc3)nc12	0%	6%	-41%[1.15 µM]	-4	-6%	14
CCOc1ccc(CCNC(=O)c2cnc(C)cn2)cc1OCC	26%	5%	-11%	-2	-1%	4
NC(=O)[C@H]1CCCN1C(=O)[C@H](Cc1cnc[nH]1)NC(=O)[C@@H]1CCC(=O)N1	·	·	·	-7	·	-5
O=C(Nc1cccc(Cl)c1)OC1CN2CCC1CC2 (configuration not stated)	-3%	2%	1.9µM*	26*	2.9µM*	56*
O=C(C1CCCN(S(=O)(=O)c2ccccc2)C1)N1CCCCC1 (configuration not stated)	4%	21%	?	3	38%	17
Cc1cccc(N2N=C(C(=O)Nc3nc(C)cs3)CCC2=O)c1	0%	-5%	-22%	-7	-21%	19
CC(=O)Nc1cccc(NC(=O)CSc2nnnn2Cc2ccccc2)c1	8%	1%	5.9µM*	-1	33%	5
Fc1ccc(Cn2nnnc2C(c2ccc(F)cc2)N2CC=C(c3ccc(F)cc3)CC2)cc1 (configuration not stated)	-34%	-5%	13µM*	8	-25%	-6
Cc1cccc(NC(=O)NCCc2ccc(Cl)cc2)c1	-1%	-3%	-6%	14	?	17
COc1ccccc1NS(=O)(=O)c1cccc(C(=O)NCC2(N(C)C)CCCCC2)c1	-2%	·	?	·	-27%	·
Cc1ccc(NC(=O)COC(=O)c2ccnn2C)cc1	-4%	-8%	?	32*	28%	93
Cc1nc(C)n(CC(C)C(=O)N2CCN(S(=O)(=O)c3ccc(Cl)cc3)CC2)n1 (configuration not stated)	-4%	5%	1%	-4	1%	-2
Fc1ccc(OCc2nn3cnnc3s2)cc1	2%	5%	·	-2	18%	-6
COc1ccc(-c2nc(CSCC(=O)NC3CCCc4ccccc43)c(C)o2)cc1OC (configuration not stated)	-18%	-5%	8.3µM*	-1	·	-12
CCn1ccnc1CN1CCCC(C(=O)c2ccc3cc(OC)ccc3c2)C1 (configuration not stated)	-3%	-1%	?	2	2.9µM*	13
COc1ccccc1C(=O)Nc1ccnn1C1CCN(Cc2ccc3nonc3c2)CC1	-3%	2%	?	7	?	3
O=C(NCCC1=CCCCC1)c1ccc(F)c(S(=O)(=O)N2CCOCC2)c1	0%	-6%	9.3µM*	-2	?	11
COc1ccccc1C(=O)Nc1cc(-c2ccc(C)cc2)no1	-3%	-8%	49%	25*	13%[0.00184 µM]	83*
O=C(CCN1CCCC1Cc1ccccc1)c1ccc2c(c1)OCCO2 (configuration not stated)	·	-222%	?	13	6%	43
COc1ccc(/C=N/OCc2ccc(Br)cc2)c(OC)c1	-4%	-1%	38%	30*	33%	31*
O=C(/C=C/c1ccccc1)NC(=O)c1ccccc1O	-6%	-38%	1.7µM*	28*	1.3µM*	51*
O=C(/C=C\c1ccco1)Nc1nc(-c2ccccc2)cs1	-49%	24%	-15%	71*	58%	78*
CCOc1ccc(-c2n[nH]c(C)c2-c2ccccc2OC)c(O)c1	-27%	-35%	-28%	-1	3.3µM*	-10
O=C(Nc1ccc2c(c1)OCCO2)c1ccc2ccccc2n1	-5%	·	308%	39*	363%	45*
O=C(CN(Cc1ccco1)C(=O)c1cc(=O)[nH]c2ccccc12)Nc1ccccc1Br	6%	5%	9.3µM*	-1	?	16
SMILES	SARS PLP yeast	NS1 inh	Pf growth 96h	Cycloheximide cs	Pf growth 48h	Shiga toxin inh
Nc1cccc(NC(=O)c2ccco2)c1	1%	5%	?	8.1*	34%	16
COc1cc2c(cc1OC)C(c1ccc([N+](=O)[O-])cc1)NC(=O)C2 (configuration not stated)	1%	3%	?	-3	14%	-9
OCCc1ccc(-c2ccc(Cl)cc2)o1	-5%	-54%	·	31*	68%	108*
COc1ccc(CN2c3cc(S(=O)(=O)N4CCOCC4)ccc3N3CCCC32)cc1 (configuration not stated)	9%[6.58 µM]	10%	8.3µM*	-1	·	6
CC(=O)Nc1ccc(NC(=O)CSc2nnc(NC(=O)c3ccc(Br)o3)s2)cc1	-7%	7%	1%	-3	5%	4
C[C@@H]1C[C@@H]([C@@H](C)CC2CC(=O)NC(=O)C2)C(=O)[C@@H](C)C1	·	·	·	-8	·	-16
O=[N+]([O-])c1cccc(CNCc2ccccc2)c1	1%	-2%	-32%	8	0%	18
CCn1c(=O)c2cc(C(=O)NCCN(C)C)sc2c2ccccc21	0%	3%	0%	-4	-4%[0.00184 µM]	-6
CN1CCN(c2ccccc2NC(=O)c2cccc(OCc3ccccc3)c2)CC1	-3%	-35%	·	-2	5.2µM*	-15
O=C(CC(c1ccccc1)C1CCCCC1=O)c1ccco1 (configuration not stated)	23%	-3%	-28%	38*	33%	63*
COC(=O)c1cccnc1-n1c(=O)c2cccnc2n(Cc2cccc(C(F)(F)F)c2)c1=O	-5%	·	?	5	-16%	-13
C=C(C)COc1ccc(-c2n[nH]c(C)c2-c2ccc(OC)cc2)c(O)c1	-32%	-115%	3.7µM*	-4	?	-8
Cc1cc(=O)oc2cc(NC(=O)CC(N)C(=O)O)ccc12 (configuration not stated)	·	·	·	-4	·	-4
CC(C)c1cccc(C(C)C)c1NC(=O)CCN1C(=O)NC2(CCCC2)C1=O	-2%	·	-19%	·	-6%	·
Cc1cc(C)n2nc(SCc3cccc(F)c3)nc2n1	-2%	-6%	?	2	-3%	26
Cc1ccc(SC(C)C(=O)NCCC2=CCCCC2)cc1 (configuration not stated)	-29%	-4%	12µM*	-1	0%	2
COc1ccc(NC(=S)N(CCCN2CCCC2)Cc2cccn2Cc2ccc(Cl)cc2)cc1Cl	-1%	·	83%	-4	?	-20
CCOc1ccc2nc(N3CCCCCC3)sc2c1	-2%	-26%	?	57*	211%	102*
c1ccc(-c2ccn3nnnc3n2)cc1	8%	13%	54%	36*	51%	74*
CCN(C(=O)COC(=O)c1oc2ccc(OC)cc2c1C)C1CCCCC1	-4%	·	15%	·	6%	·
COC(=O)C1=C(c2ccc(OCc3ccccc3)cc2)C[C@@H]2CC[C@H]1N2C(=O)NCc1ccc(OC)c(OC)c1	1%	·	?	·	?	·
